The source of these data is PubChem BioAssay (NCATS).

What all share (assay): qHTS profiling for inhibitors of Plasmodium falciparum proliferation (AID 504749); note: nearly all actives have a fitted effect of over 60% in size
What all share (conditions): P. falciparum in erythrocytes, SYBR Green DNA, 72 h; series mostly up to 28.7 µM
Background: In qHTS, concentration-response curves come from the screen itself.

The test system of one assay is CP238. Summed up:
(§1)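 Infected RBCs, 0.3% parasitemia/2.5% Hct final; cpd 72 h, 37 C, 5% CO2; lysis buffer with saponin/triton/SYBR Green I, o/n RT dark; FI 485/535; norm. to artemisinin (0.29 uM) and DMSO.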

The next assay concerns CP265. Summed up: as §1
The next assay relates to CP237. Summed up:
as §1

Another assay deals with CP247. Summed up:
as §1

Another assay concerns CP250. Summed up: as §1
Another assay has as its system CP252. Summed up: as §1
The subject of another assay is CP256. Summed up:
as §1

For a further assay, the system named is CP260. Summed up: as §1
For another assay, the system named is CP262. An outline of the steps:
as §1

Another assay has as its system CP266. An outline of the steps: as §1

Records with an inconclusive call do not appear. Active and inactive are the calls of the source. Calls come from the whole dose curve; as a rule, active = well fitted inhibition curve with a large enough effect; inconclusive = small, poorly fitted or top-dose-only effect; inactive = flat fitted curve, though single readings scatter.
Potency is the fitted concentration of half-maximal effect.

As for `CN1C2CCC1CC(OC(c1ccccc1)c1ccccc1)C2` (centres undefined), the outcome in the assay with CP238 was inactive. Further, the Potency entry in the assay on CP265 was “inactive”.

For the molecule `CC(C)NC[C@H](O)COc1ccc(CC(N)=O)cc1`, the Potency result with CP237, with CP260 and in the assay on CP265 was “inactive” throughout. The call with CP238, in the assay with CP247, in the assay with CP250, with CP252, in the assay with CP256 and in the assay with CP262 was inactive.

`c1ccc(C2CN3CCSC3=N2)cc1` (centres undefined): the Potency in the assay with CP237 was 3.98 µM (active); in the assay with CP260, 10 µM (active); with CP265, 4.47 µM (active). Also, the result in the assay with CP262 was inactive.

In the case of `CCCCCCCCCCCCCCCCCCOC[C@H](COP(=O)([O-])OCC[N+](C)(C)C)OC`, the Potency result in the assay on CP237 and in the assay with CP265 was “inactive” throughout. Further, the molecule was classed as inactive with CP238, with CP247, in the assay with CP250, in the assay on CP252, with CP256 and in the assay with CP262. Moreover, the outcome in the assay with CP266 was inactive.

Regarding `CCCCCCCCCCCCCCC[C@H](O)[C@H](N)CO`, the Potency result with CP237, with CP260 and in the assay with CP265 was “inactive” in each case. In addition, the result with CP238, with CP247, in the assay on CP250, in the assay with CP252, with CP256 and in the assay on CP262 was inactive. For the same molecule, the call in the assay with CP266 was inactive.

In the case of `CC(O)C(O)[C@H]1CNc2nc(N)[nH]c(=O)c2N1` (some centres undefined), the Potency entry with CP237, in the assay on CP260 and with CP265 was “inactive” in each case. The molecule was called inactive in the assay on CP238, with CP247, in the assay on CP250, with CP252, in the assay on CP256 and in the assay on CP262. In addition, the result with CP266 was inactive.
